According to PubChem BioAssay (EPA / NIEHS):
Results filed as inconclusive are left out. Activity calls are given as the source filed them. How the source made its calls, unless noted: active means hit-call score of the fitted dose curve at least 0.9, where 1 is the maximum; inactive means score below 0.9.

What was measured:
[1] = TOX21_p53_BLA_p2_viability: Viability Assessment in the Tox21 HCT-116 p53 Agonism Beta-lactamase Assay, Phase 2 (AID 2283591; active means hit-call score of the fitted dose curve at least 0.9, where 1 is the maximum;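 further: actives lower the ATP signal meaning cytotoxicity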)
Method in brief: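 Cytotoxicity readout: CellTiter-Glo ATP luminescence, 30 min at room temperature, after the beta-lactamase read. Cells were HCT116 exposed 16 h at 37C to compounds pin-transferred at 217-fold dilution from DMSO stocks.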

[2] = target: Cellular tumor antigen p53 (Homo sapiens) (UniProt P04637); experiment: TOX21_p53_BLA_p2_ratio: Tox21 HCT-116 p53 Agonism Beta-lactamase Assay, Ratio, Phase 2 (AID 2283592; active means hit-call score of the fitted dose curve at least 0.9, where 1 is the maximum)
Method in brief: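 Readout: blue/green (460/530 nm) FRET emission ratio after 2 h CCF4-AM loading at room temperature, excitation 405 nm. HCT116 p53 bla cells, 16 h compound exposure at 37C, 5% CO2; agonist direction fitted against DMSO baseline.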

[3] = TOX21_p53_BLA_p3_viability: Viability Assessment in the Tox21 HCT-116 p53 Agonism Beta-lactamase Assay, Phase 3 (AID 2283593; active means hit-call score of the fitted dose curve at least 0.9, where 1 is the maximum;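 further: cells exposed to compound for 16 h before reading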)
Method in brief: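 Cellular ATP was quantified by CellTiter-Glo luminescence, read after 30 min at room temperature. Beforehand, HCT116 cells (4000/well) received compound 5 h post-seeding, 217-fold diluted from DMSO, then incubated 16 h at 37C.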

[4] = target: Cellular tumor antigen p53 (Homo sapiens) (UniProt P04637); experiment: TOX21_p53_BLA_p3_ratio: Tox21 HCT-116 p53 Agonism Beta-lactamase Assay, Ratio, Phase 3 (AID 2283596; active means hit-call score of the fitted dose curve at least 0.9, where 1 is the maximum)
Method in brief: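 Cells were seeded at 4000/well, rested 5 h at 37C, then dosed with DMSO compound solutions (217-fold dilution) for 16 h. CCF4-AM substrate was loaded for 2 h at room temperature, and the 460/530 nm emission ratio was fitted for gain of signal versus DMSO.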

[5] = TOX21_p53_BLA_p4_viability: Viability Assessment in the Tox21 HCT-116 p53 Agonism Beta-lactamase Assay, Phase 4 (AID 2283597; active means hit-call score of the fitted dose curve at least 0.9, where 1 is the maximum;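 further: hits lower the luminescence signal meaning cytotoxicity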)
Method in brief: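 ATP content by CellTiter-Glo luminescence, 30 min RT, read after the beta-lactamase ratio step. Cells: HCT116, 4000/well, compound added after 5 h, exposure 16 h at 37C. Signal loss = reduced viability.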

[6] = target: Cellular tumor antigen p53 (Homo sapiens) (UniProt P04637); experiment: TOX21_p53_BLA_p5_ratio: Tox21 HCT-116 p53 Agonism Beta-lactamase Assay, Ratio, Phase 5 (AID 2283599; active means hit-call score of the fitted dose curve at least 0.9, where 1 is the maximum)
Method in brief: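 Beta-lactamase reporter ratio (blue 460 nm over green 530 nm, 405 nm excitation) after 2 h CCF4-AM loading, in HCT-116 cells exposed 16 h at 37 C to compounds pinned at 217-fold dilution. Increases relative to DMSO baseline scored.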

[7] = TOX21_p53_BLA_p5_viability: Viability Assessment in the Tox21 HCT-116 p53 Agonism Beta-lactamase Assay, Phase 5 (AID 2283600; active means hit-call score of the fitted dose curve at least 0.9, where 1 is the maximum)
Method in brief: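 ATP luminescence (CellTiter-Glo, 30 min, RT) served as the viability read-out, with loss of signal indicating cytotoxicity. Compounds in DMSO were pinned at a 217-fold dilution onto 4000 cells/well and incubated 16 h, 37C.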

[8] = target: Cellular tumor antigen p53 (Homo sapiens) (UniProt P04637); experiment: TOX21_p53_BLA_p4_ratio: Tox21 HCT-116 p53 Agonism Beta-lactamase Assay, Ratio, Phase 4 (AID 2283601; active means hit-call score of the fitted dose curve at least 0.9, where 1 is the maximum)
Method in brief: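 Signal is the blue/green (460nm/530nm) ratio of cleaved versus uncleaved CCF4-AM substrate, read after 2 h substrate loading. Cells were HCT116 carrying the p53-responsive beta-lactamase reporter, dosed 16 h at 37C, 5% CO2; CellTiter-Glo measured in parallel.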

[9] = CCTE_Shafer_MEA_acute_firing_rate_mean: CCTE's Neural Acute Assay for Mean Firing Rate, Shafer Lab (AID 2284009);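 further: analyzed for loss of signal so actives lower firing rate relative to DMSO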
Method in brief: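 Primary rat cortical neurons on 16-electrode MEA wells were exposed on DIV 13 or 15 to compound (0.03-40 uM). Spike counts per recording time, averaged over electrodes, were compared between 40-min baseline and 40-min post-exposure recordings as percent change.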

[10] = CCTE_Shafer_MEA_acute_burst_number: CCTE's Neural Acute Assay for Single-Electrode Bursts, Shafer Lab (AID 2284013)
Method in brief: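 Primary rat cortical neurons on 16-electrode MEA wells, DIV 13 or 15, exposed to compound (0.03-40 uM; ≥3 wells); 40-min recordings at 37 C before and after treatment. Burst count expressed as percent change from baseline, DMSO as negative control.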

[11] = CCTE_Shafer_MEA_acute_burst_duration_mean: CCTE's Neural Acute Assay for Mean Burst Duration, Shafer Lab (AID 2284014);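 further: hits are decreases in mean burst duration relative to DMSO controls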
Method in brief: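 Mean burst duration was compared between a 40 min baseline and a 40 min recording in the presence of compound (0.03-40 uM, 37 C), giving percent change per well. Cultures were rat cortical neurons at DIV 13 or 15; wells needed ≥10 active electrodes.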

[12] = CCTE_Shafer_MEA_acute_per_burst_spike_number_mean: CCTE's Neural Acute Assay for Average Number of Spikes Per Burst, Shafer Lab (AID 2284015);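 further: hits are decreases in mean spikes per burst versus baseline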
Method in brief: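 Percent change in mean spikes per single-electrode burst is compared between a 40 min baseline and a 40 min recording with compound (0.03-40 uM). Cultures were rat cortical neurons on MEA plates at DIV 13 or 15, recorded at 37 C, with DMSO as the negative control.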

[13] = CCTE_Shafer_MEA_acute_interburst_interval_mean: CCTE's Neural Acute Assay for Mean Interburst Interval, Shafer Lab (AID 2284016);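 further: percent change of mean interburst interval versus each well's own pre-dose baseline; curves fitted for decrease in interburst interval relative to DMSO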
Method in brief: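 Percent change in mean single-electrode interburst interval was calculated per well from 40 min recordings before and after compound (0.03-40 uM). Recordings were made at 37 C on rat cortical cultures at DIV 13 or 15, with spikes detected at 8x rms threshold.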

[14] = CCTE_Shafer_MEA_acute_burst_percentage_mean: CCTE's Neural Acute Assay for Percentage of Spikes in a Burst, Shafer Lab (AID 2284017)
Method in brief: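 Well-level mean burst percentage from a 40-min recording after compound (0.03-40 uM) expressed as percent change from a 40-min baseline at 37C. Cultures: primary rat cortical neurons on MEA, dosed on DIV 13 or 15; fitted downward relative to DMSO.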

[15] = CCTE_Shafer_MEA_acute_burst_percentage_std: CCTE's Neural Acute Assay for Standard Deviation of Burst Percentage, Shafer Lab (AID 2284018);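 further: fitted in the negative direction so actives lower burst percentage SD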
Method in brief: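 Value is percent change from baseline in the across-electrode SD of spikes-in-bursts percentage, wells with >/= 10 active electrodes. Acute 40-min exposure to 0.03-40 uM on DIV 13 or 15 rat cortical cultures, recorded at 37 C after 40-min baseline.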

[16] = CCTE_Shafer_MEA_acute_per_network_burst_spike_number_mean: CCTE's Neural Acute Assay for Average Number of Spikes in a Network Burst, Shafer Lab (AID 2284019)
Method in brief: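 Percent change from baseline in mean spikes per network burst, spikes detected at 8x rms noise. Each compound at 0.03-40 uM in at least three wells of rat cortical cultures, recorded 40 min before and 40 min during exposure.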

[17] = CCTE_Shafer_MEA_acute_per_network_burst_spike_number_std: CCTE's Neural Acute Assay for Standard Deviation of Number of Spikes in a Network Burst, Shafer Lab (AID 2284020);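 further: fitted for decrease in spike-number SD versus DMSO so actives lower it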
Method in brief: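 Endpoint: percent change from 40 min baseline in standard deviation of spikes per network burst, after 40 min compound exposure (0.03-40 uM, 37 C). Cortical rat neurons on MEA at DIV 13 or 15; spikes detected at 8x rms noise, 300-5000 Hz band-pass.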

[18] = CCTE_Shafer_MEA_acute_per_network_burst_electrodes_number_mean: CCTE's Neural Acute Assay for Mean Number of Electrodes in a Network Burst, Shafer Lab (AID 2284021);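 further: curves fitted for decreases only so hits reduce electrodes per burst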
Method in brief: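 Readout: % change in mean electrodes active per network burst, post- vs pre-treatment, each well. Spikes detected at 8x rms noise after 300-5000 Hz band-pass; rat cortical cultures, DIV 13/15, compounds 0.03-40 uM, DMSO baseline.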

[19] = CCTE_Shafer_MEA_acute_network_burst_percentage: CCTE's Neural Acute Assay for Percentage of Network Bursts, Shafer Lab (AID 2284022);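 further: rat primary cortical neuron networks on multiwell MEA recorded 40 min; curves fitted for loss so actives lower network burst percentage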
Method in brief: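 Rat cortical cultures, DIV 13/15; 20 min equilibration, 40 min baseline, compound 0.03-40 uM, 40 min recording, 37 C. Spikes: 300-5000 Hz band-pass, threshold 8x rms noise. Readout: % change in network-burst spike fraction; loss direction vs DMSO.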

[20] = CCTE_Shafer_MEA_acute_cross_correlation_area: CCTE's Neural Acute Assay for Area of Cross Correlation, Shafer Lab (AID 2284024);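 further: rat primary cortical neuron networks on 48-well MEA at DIV 13 or 15 with 40 min exposure; area under pooled inter-electrode spike cross-correlation near zero lag as percent change from own baseline; curves fitted for loss of cross-correlation area so actives lower synchrony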
Method in brief: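 Rat cortical cultures, DIV 13/15, MEA; spikes detected at 8x rms noise (300-5000 Hz band-pass). Compound 0.03-40 uM, ≥3 wells each. Readout: % change in pooled inter-electrode cross-correlation area vs own baseline; DMSO negative control.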

[21] = CCTE_Shafer_MEA_acute_synchrony_index: CCTE's Neural Acute Assay for Synchrony, Shafer Lab (AID 2284027);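 further: network synchrony index of spontaneous spiking in primary rat cortical neurons on MEAs; fitted for loss of signal so actives lower synchrony relative to DMSO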
Method in brief: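 Rat cortical cultures, DIV 13/15; spikes detected at 8x rms noise, 300-5000 Hz band-pass. Compound 0.03-40 uM, ≥3 wells; 40-min pre- and post-exposure recordings, 37 C. Readout: % change in synchrony index; loss-of-signal fit vs DMSO.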

[22] = CCTE_Shafer_MEA_dev_firing_rate_mean: CCTE's Neural Network Formation Assay for Mean Firing Rate, Shafer Lab (AID 2284031)
Method in brief: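 Read-out: spike count/recording length, averaged over active electrodes, then AUC across days 5, 7, 9, 12. Rat cortical cultures on MEA; continuous 12-day exposure, media and treatment renewed DIV 5, 9; DMSO baseline.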

[23] = CCTE_Shafer_MEA_dev_per_burst_spike_percent: CCTE's Neural Network Formation Assay for Percent of Spikes in a Burst, Shafer Lab (AID 2284032)
Method in brief: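 Value is trapezoidal AUC over recordings on days 5, 7, 9 and 12 of the well-mean fraction of spikes falling in single-electrode bursts; rat cortical cultures exposed continuously from plating, treatment renewed DIV 5 and 9, fitted downward against DMSO.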

[24] = CCTE_Shafer_MEA_dev_active_electrodes_number: CCTE's Neural Network Formation Assay for Number of Active Electrodes, Shafer Lab (AID 2284040; active means hit-call score of the fitted dose curve at least 0.9, where 1 is the maximum)
Method in brief: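 Developing rat cortical networks on MEAs, exposed DIV 0–12. Value is the AUC of active-electrode counts (≥5 spikes/min) from days 5, 7, 9, 12, relative to DMSO.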

[25] = CCTE_Shafer_MEA_dev_burst_rate: CCTE's Neural Network Formation Assay for Burst Rate, Shafer Lab (AID 2284042)
Method in brief: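 Exposure ran continuously over 12 days of network development in rat cortical cultures, with compound refreshed during full media changes on DIV 5 and 9. Single-electrode bursts per recording time, well-mean over active electrodes, trapezoidal AUC across days 5–12, fitted downward relative to DMSO.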

[26] = CCTE_Shafer_MEA_dev_bursting_electrodes_number: CCTE's Neural Network Formation Assay for Number of Bursting Electrodes, Shafer Lab (AID 2284043; active means hit-call score of the fitted dose curve at least 0.9, where 1 is the maximum)
Method in brief: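 Number of electrodes reaching ≥1 burst every 2 min was recorded at DIV 5, 7, 9 and 12 and collapsed as trapezoidal area under the curve. Cultures were rat cortical neurons on MEA plates, dosed continuously from plating with medium and treatment refreshed on DIV 5 and 9.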

[27] = CCTE_Shafer_MEA_dev_per_burst_interspike_interval: CCTE's Neural Network Formation Assay for Burst Interspike Interval, Shafer Lab (AID 2284044)
Method in brief: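 Readout is the average time between spikes inside single-electrode bursts, taken as a well mean across bursting electrodes. Cortical neurons from rat developed networks on MEA plates under continuous 12-day exposure; recordings on days 5, 7, 9 and 12 were integrated by trapezoidal AUC.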

[28] = CCTE_Shafer_MEA_dev_burst_duration_mean: CCTE's Neural Network Formation Assay for Mean Burst Duration, Shafer Lab (AID 2284045)
Method in brief: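 Mean single-electrode burst duration (first to last spike), averaged over bursting electrodes per well, then integrated as area-under-curve across recordings at days 5, 7, 9 and 12. Rat cortical cultures on MEAs, compound present from plating, refreshed at feeds.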

[29] = CCTE_Shafer_MEA_dev_interburst_interval_mean: CCTE's Neural Network Formation Assay for Mean Interburst Interval, Shafer Lab (AID 2284046);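 further: well-mean interburst interval of bursting electrodes as AUC over four recording days; curve fitted for decrease in interburst interval relative to DMSO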
Method in brief: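 Primary rat cortical neurons on PEI-coated 48-well MEA plates (laminin added with cells at plating) (16 electrodes/well), exposed from plating day 0 with renewal at DIV 5 and 9. Mean inter-burst interval averaged over bursting electrodes, AUC across days 5, 7, 9, 12; DMSO baseline.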

[30] = CCTE_Shafer_MEA_dev_inter_network_spike_interval_mean: CCTE's Neural Network Formation Assay for Mean Inter-network Spike Interval, Shafer Lab (AID 2284047)
Method in brief: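 Mean time between consecutive network-spike peaks, recorded extracellularly (adaptive spike detection) on DIV 5, 7, 9 and 12, summarized as trapezoidal AUC. Rat cortical cultures on MEAs dosed continuously days 0–12, re-dosed at feeds; loss-of-signal fit relative to DMSO.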

[31] = CCTE_Shafer_MEA_dev_network_spike_number: CCTE's Neural Network Formation Assay for Number of Network Spikes, Shafer Lab (AID 2284048)
Method in brief: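 Number of network spikes (coordinated firing across electrodes) recorded on days 5, 7, 9 and 12 and summarised as area under the curve. Rat cortical cultures on MEA, continuous compound exposure with full medium/treatment exchange at DIV 5 and 9.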

[32] = CCTE_Shafer_MEA_dev_network_spike_peak: CCTE's Neural Network Formation Assay for Mean Number of Electrodes in Network Spike, Shafer Lab (AID 2284049)
Method in brief: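 Rat cortical primary culture, 1.5 x 10^5 cells/well, 48-well MEA (16 electrodes/well). Dosing day 0 through DIV 12, full media/compound exchange DIV 5, 9. AxIS adaptive spike detection; AUC over days 5/7/9/12; loss-of-signal vs DMSO.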

Measured: outcome

Cellular tumor antigen p53 (Homo sapiens), sequence (P04637 whole entry, looked up): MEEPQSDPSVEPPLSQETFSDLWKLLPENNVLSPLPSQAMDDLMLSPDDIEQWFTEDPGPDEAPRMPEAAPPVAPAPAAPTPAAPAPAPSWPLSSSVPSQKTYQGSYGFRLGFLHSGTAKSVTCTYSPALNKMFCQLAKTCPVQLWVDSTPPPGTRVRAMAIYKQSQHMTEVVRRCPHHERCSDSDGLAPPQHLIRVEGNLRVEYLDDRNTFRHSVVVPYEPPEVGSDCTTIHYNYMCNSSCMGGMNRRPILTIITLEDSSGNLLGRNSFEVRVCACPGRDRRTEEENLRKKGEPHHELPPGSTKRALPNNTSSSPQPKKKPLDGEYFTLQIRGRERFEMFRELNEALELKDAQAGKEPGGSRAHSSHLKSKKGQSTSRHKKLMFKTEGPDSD

CC1(C)S[C@@H]2[C@H](NC(=O)[C@H](N)c3ccc(O)cc3)C(=O)N2[C@H]1C(=O)O
inactive: [1] | [2] | [3] | [4] | [5] | [6] | [7] | [8] | [9] | [10] | [11] | [12] | [13] | [14] | [15] | [16] | [17] | [18] | [19] | [20] | [21] | [22] | [23] | [24] | [25] | [26] | [27] | [28] | [29] | [30] | [31] | [32]
